Bioassay records as filed in PubChem BioAssay.
The list is not random: actives were taken first. Their share in the collection is about 7%.
IL-1B inflam inh = inflammasome signaling inhibition, IL-1 beta readout; THP-1 LPS/ATP IL-1B secretion, AlphaLISA, 16 h; hits give low values; activity change, % at 57.5 µM; actives 4.7% (n = 360,000); AID 743279; in the data active = activity change below about -50%; inconclusive = mostly about -30% to -49%; also: % is scaled to controls: 0 for no effect and ±100 for the full control effect
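Secreted IL-1B measured by AlphaLISA bead assay after 16 h compound exposure of THP-1 cells; compounds (final up to 57.5 uM) added 1 h before LPS (250 ng/mL) and ATP (1.25 mM) stimulation; lower signal means less secretion.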
ATXN viability = viability counter-screen for ATXN expression inhibitors; S2 cells (HEK-293 line with an ATXN2-luciferase reporter) viability, CellTiter-Fluor protease fluorescence, 24 h; Potency, µM (series often up to 56.7 µM), hits mostly cytotoxic; actives 0.49% (n = 400,000); AID 651635; also: potency is read from the fitted curve at half-maximal effect; nearly all actives have a fitted effect of over 40% in size
Integrin act MD = integrin-mediated muscular dystrophy alleviation activation. alpha7betagal myoblasts, beta-gal FDG fluorescence, 48 h. Potency, µM (titrated, usually from 38.3 µM), inactives show at the top dose activation, most hits filed as activators. actives 0.064% (n = 350,000);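 also: potency is read from the fitted curve at half-maximal effect; 100% = response of the positive control SU9516; nearly all actives have a fitted effect of over 60% in size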
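Alpha7betagal+/- myoblasts (passage 13) were plated 16-24 hr, then exposed to compounds (1:260 dilution of DMSO stock) for 48 hours at 37C. After MPER lysis, β-galactosidase reporter activity was read as FDG fluorescence (ex 480/em 540) after 30 minutes.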
D3 antag = antagonists of human D3 dopamine receptor | D3R cells, DiscoveRx beta-arrestin luminescence, antagonist mode; hits give low values | max response, negative = inhibition, % | actives 2.5% (n = 360,000) | AID 652054; in the data active = max response below about -50%; inconclusive = no clear call, values can overlap the other calls; also: % is scaled to controls: 0 for no effect and ±100 for the full control effect
Target sequence (P35462 whole entry, looked up): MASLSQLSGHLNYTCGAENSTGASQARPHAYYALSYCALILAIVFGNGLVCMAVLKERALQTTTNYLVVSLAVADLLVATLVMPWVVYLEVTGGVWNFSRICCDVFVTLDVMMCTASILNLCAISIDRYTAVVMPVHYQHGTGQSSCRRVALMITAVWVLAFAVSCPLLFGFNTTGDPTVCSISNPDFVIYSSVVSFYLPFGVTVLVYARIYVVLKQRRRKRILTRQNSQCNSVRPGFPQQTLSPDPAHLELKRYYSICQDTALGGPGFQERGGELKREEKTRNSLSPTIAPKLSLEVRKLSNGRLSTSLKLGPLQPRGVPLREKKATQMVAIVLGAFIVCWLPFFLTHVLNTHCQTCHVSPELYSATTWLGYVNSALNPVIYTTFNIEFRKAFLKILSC
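Cells expressing the human receptor were seeded at 1500 cells/well, incubated overnight at 37 degrees C in 5% CO2, then exposed to library compounds with dopamine controls for 90 minutes at 37 degrees C before luminescent detection.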
ATXN2 expr inh = inhibitors of ATXN2 expression. HEK-293 ATXN2-luciferase reporter, luminescence, 24 h. Potency, µM (highest dose often 57 µM), inactives show at the top dose activity change, negative = inhibition, actives largely listed as inhibitors. actives 0.72% (n = 360,000). AID 1745845; also: potency is read from the fitted curve at half-maximal effect; % is scaled to controls: 0 for no effect and ±100 for the full control effect; nearly all actives have a fitted effect of over 55% in size
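qHTS (up to 57 uM final) was run with 24 h compound exposure of reporter cells at 37 °C. Each well was multiplexed: SteadyGlo luminescence measured ATXN2-luciferase expression after a fluorogenic Gly-Phe-AFC viability readout (25 uM final).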
DRD3 agonist = D3 dopamine receptor (human) agonism | D3R DiscoveRx beta-arrestin cells, luminescence, 90 min | max activation, % | actives 0.58% (n = 410,000); in the data active = max activation above about 30%; also: 0% is about no effect
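Agonist-mode cell screen: cells plated at 1500/well and incubated overnight at 37 °C, then exposed to library compounds for 90 min at 37 °C. Detection reagent was added for 30–60 min at room temperature, and luminescence was read.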
Active calls of the source: *; i = inactive; ? = inconclusive; . = no result shown. Unless noted, calls follow the shape of the dose curve; as a rule, active = well fitted curve in the direction sought with a large enough effect; inconclusive = small, poorly fitted or top-dose-only effect, or another doubt; inactive = no such curve, though single readings can be large; an effect the other way counts as inactive or inconclusive.

SMILES | IL-1B inflam inh | ATXN viability | Integrin act MD | D3 antag | ATXN2 expr inh | DRD3 agonist
N#C/C(=C\c1c(F)cccc1Cl)C(=O)NC1CC1 | -74.1* | i | -54.0% | 1.1 | -1.3% | 9.6
COc1ccc(CCNC(=O)C2CCN(c3nc4ccccc4nc3C(F)(F)F)CC2)c(OC)c1 | . | i | . | . | -4.5% | -7.6
CC12CCC(=O)N1C(C(=O)Nc1nc3ccccc3s1)CS2 (stereo not given) | 1.4 | i | ? | -9.9 | . | -0.1
Cc1ccc(C(O)(C(=O)NN(C(=O)c2ccccc2)c2ccccc2)c2ccc(C)cc2)cc1 | 4.0 | i | -7.6% | 6.6 | 1.0% | 3.8
Cc1[nH]nc2c1C(c1ccc(F)cc1)C(C#N)=C(N)O2 (stereo not given) | -28.4 | i | -3.0% | -19.1 | -16.8% | -8.7
CCCCCCNC(=O)N[C@@H](C(=O)NCCC[C@H]1CN2C(=NC[C@@H]2Cc2ccccc2)N1CCc1cccc(OC)c1)C(C)C | -90.7* | ? | -12.9% | 0.0 | -7.9% | -51.7
O=[N+]([O-])c1cccc(/C=N/Nc2cc(Cl)nc(-c3ccccc3)n2)c1 | -77.1* | ? | -4.1% | 37.7 | ? | 6.2
CCCOc1ccc(F)cc1-c1cc(C(=O)Nc2cc(OC)ccc2OC)[nH]n1 | 9.1 | i | . | ? | -17.9% | -17.2
Cc1noc(C)c1CSCC(=O)N(C)CC(=O)Nc1ccccc1Cl | -3.1 | i | 12.5% | 10.8 | -4.8% | 2.9
Cc1ccnc(Nc2nc(-c3ccc(O)c(O)c3)cs2)c1 | -59.5* | ? | 11.8% | -13.3 | 26.2% | 6.9
C=CCOc1cccc(C2C(C(=O)c3ccc(C)o3)=C(O)C(=O)N2CCN(C)C)c1 (stereo not given) | -9.7 | i | 16.0% | -63.5* | -0.8% | -6.6
O/C(=C\Sc1nnc(Cc2ccccc2)o1)c1ccc(Br)cc1 | 20.6 | i | 13.7% | -11.9 | 3.0% | -8.1
O=C(O)CCC(=O)N1CCN(c2cccc(Cl)c2)CC1 | -2.1 | i | -15.6% | -62.8* | 4.1% | -2.8
Cc1ccc(-c2nn3c(C)nnc3s2)cc1NC(=O)c1ccc(-c2ccc(Cl)cc2Cl)o1 | 21.4 | . | -58.0% | 33.6 | 8.91µM* | 24.3
Cc1ccc2cc(C#N)c(N3CCN(C(=O)c4ccccc4)CC3)nc2c1 | ? | i | -38.5% | 28.6 | ? | -4.1
COc1ccc(OC)c2sc(N(CCN(C)C)C(=O)c3ccc4ccccc4c3)nc12 | -27.4 | i | 18.5% | -12.7 | -15.1% | -23.9
COc1ccccc1NC(=O)N(CCN1CCCC1)Cc1cc2cc(C)ccc2[nH]c1=O | 6.5 | ? | -3.6% | 13.0 | -16.9% | -28.7
CN(C)c1ccc(C=c2c3cc([N+](=O)[O-])ccc3n3c2cc(-c2ccccc2)[n+]3C)cc1 | -115.0* | . | -56.3% | ? | 28.2µM* | -19.6
Cc1cc(NC2CCCC2)n2nc(C)c(-c3ccccc3)c2n1 | -74.1* | i | 2.7% | -25.5 | 21.2% | 10.3
COc1ccccc1NCC(O)COc1ccc(C(C)(C)C)cc1 (stereo not given) | -105.8* | ? | 2.7% | -18.6 | ? | 5.1
Cc1ccc(NS(=O)(=O)c2cc([N+](=O)[O-])ccc2NNC(=S)Nc2cccc(Cl)c2)c(C)c1 | -22.1 | ? | -12.0% | -73.2* | -7.8% | -4.2
COc1ccc(NC(=S)NC(NC(=O)/C=C/c2ccccc2)C(Cl)(Cl)Cl)cc1 (stereo not given) | -4.2 | i | -38.2% | -68.9* | -21.5% | -7.2
N#Cc1c[nH]n2c(NC3CCCC3)c(-c3cccc(Cl)c3)nc12 | . | i | . | . | 1.7% | 8.0
Cc1cccc(-n2ncc3c(N4CCCCCC4)ncnc32)c1 | . | . | . | . | . | 3.8
Cc1nc2ccc(NC(=O)c3ccc(S(=O)(=O)N(C)c4ccccc4)cc3)cc2s1 | -62.3* | ? | 0.0% | 24.1 | 29.9µM* | -20.9
SMILES | IL-1B inflam inh | ATXN viability | Integrin act MD | D3 antag | ATXN2 expr inh | DRD3 agonist
CN(C(=O)c1cccc(C#N)c1)c1nnc(C2CCOC2)s1 (stereo not given) | -2.7 | i | 3.5% | 18.0 | 0.0% | 0.3
O=C(Nc1ccccc1)NN(C(=O)CCl)c1ccccc1 | -96.1* | . | -73.1% | -14.2 | ? | -11.3
COc1ccc(-c2csc(N(CCCN(C)C)C(=O)c3ccc(Br)cc3)n2)cc1 | -76.2* | i | -35.5% | -28.2 | -22.8% | -13.0
Cc1ccc(-n2c(C)cc3c2CC(C)(C)CC3=O)cc1C | -4.8 | i | 16.7% | -88.4* | -19.2% | -5.3
NC(=O)c1ccccc1N/C=C/C(=O)c1ccc(Cl)cc1Cl | -54.8* | i | 4.0% | -20.4 | 4.4% | -0.8
CC1Cc2ccccc2N1CC(=O)Nc1ccc2c(c1)OCCCO2 (stereo not given) | -29.5 | i | -18.3% | -1.5 | 9.9% | 67.4*
COC(=O)c1ccc2nc(-c3ccc(C)cc3)c(Cc3ccsc3)n2c1 | 45.9 | ? | . | -10.9 | -37.7% | -9.8
CCc1ccc(N2CC(C(=O)Nc3ccc(S(=O)(=O)N4CCOCC4)cc3)CC2=O)cc1 (stereo not given) | -60.6* | i | 4.4% | -8.0 | -3.7% | 3.1
CC(CCc1ccccc1)NC(=O)/C=C/c1ccc(Cl)cc1 (stereo not given) | -79.0* | i | -10.6% | 10.5 | -7.9% | -7.1
NS(=O)(=O)c1ccc(CCNC(=O)c2cccc(OC(F)F)c2)cc1 | 0.0 | i | -15.5% | -4.2 | . | -1.6
CC1(C)CC(=O)C2=C(C1)Oc1ncn(CCO)c(=N)c1C2c1ccccc1 (stereo not given) | -8.4 | ? | -0.5% | 14.6 | 0.9% | 8.3
COc1cc(C=c2c3ccccc3n3c2cc(-c2ccccc2)[n+]3C)cc(OC)c1OC | -26.2 | ? | -10.2% | -2.3 | ? | -4.8
COc1ccc(-c2noc(CCC(=O)Nc3cccc(C(=O)NC4CC4)c3)n2)cc1OC | -52.6* | i | 15.1% | -1.2 | . | -0.6
CC1(C)CC(=O)C2=C(C1)Nc1ccccc1NC2c1ccccc1F (stereo not given) | 36.3 | i | -25.2% | 5.7 | 6.8% | 7.2
COc1ccc(C(CCN2CCOCC2)c2c(OC)cc(OC)c3ccc(=O)oc23)cc1 (stereo not given) | -2.7 | ? | 25.6% | -15.8 | -15.4% | -31.9
N#CC(NC(=O)OCc1ccccc1)c1ccccc1 (stereo not given) | -20.6 | i | -5.2% | -54.3* | 4.9% | -17.5
Cc1cc(C)n(C(=O)CNC(=O)c2cccc(Br)c2)n1 | 19.3 | i | -20.5% | -12.8 | -2.7% | -6.8
